ChEMBL document CHEMBL3988442, “University of Dundee, Small-Polar-MMV Screening Library” (2021)

Molecular target: T1, Aspartate--tRNA(Asp/Asn) ligase (Mycobacterium tuberculosis (strain ATCC 25618 / H37Rv)) (UniProt P9WFW3)
T1 sequence (whole entry): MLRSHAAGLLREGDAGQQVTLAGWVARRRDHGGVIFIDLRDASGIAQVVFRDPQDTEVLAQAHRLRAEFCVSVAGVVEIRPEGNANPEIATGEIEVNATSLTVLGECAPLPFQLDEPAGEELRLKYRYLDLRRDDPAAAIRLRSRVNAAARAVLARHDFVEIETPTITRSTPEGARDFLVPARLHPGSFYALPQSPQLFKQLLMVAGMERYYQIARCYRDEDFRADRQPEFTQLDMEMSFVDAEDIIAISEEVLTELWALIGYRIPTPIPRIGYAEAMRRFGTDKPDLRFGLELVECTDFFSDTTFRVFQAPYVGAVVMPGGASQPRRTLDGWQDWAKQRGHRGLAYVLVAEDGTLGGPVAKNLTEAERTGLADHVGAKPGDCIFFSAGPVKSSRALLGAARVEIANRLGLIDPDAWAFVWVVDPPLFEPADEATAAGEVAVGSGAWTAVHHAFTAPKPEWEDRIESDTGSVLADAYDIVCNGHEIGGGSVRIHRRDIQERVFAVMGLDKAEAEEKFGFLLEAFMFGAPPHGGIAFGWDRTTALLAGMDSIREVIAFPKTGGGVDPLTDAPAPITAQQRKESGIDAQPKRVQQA
Test: Assay for Asp RNA synthetase-1 from Mycobacterium tuberculosis
Assay type: functional
Set-up: scale not given: in the data most compounds retested in dose-response had high values
Conditions: 30 µM

| Structure (SMILES) | Percent Effect [%] |
| --- | --- |
| CC(=O)NCC(=O)N1C[C@H](OCc2cccnc2)[C@H]2COC[C@H]21 | -1.31 |
| Cc1nc(C)n(C2CCCN(C(=O)c3cnc[nH]3)C2)n1 (stereo not given) | -5.96 |
| O=C(c1cccc(F)c1)N1CCOC(c2nc(-c3ncccn3)no2)C1 (stereo not given) | -5.54 |
| Cc1nn(C)c(C)c1C1CCCN1C(=O)CCc1cscn1 (stereo not given) | -2.02 |
| CCNC(=O)CCN1CCC(c2cc(N3CCOCC3)nc(C)n2)CC1 | -4.4 |
| CCCc1noc(CCC(=O)NC(C)c2nnc3n2CCCCC3)n1 (stereo not given) | -4.13 |
| CN(CCCc1ccccc1)Cc1nc2c(cnn2C)c(=O)[nH]1 | 1.38 |
| Cc1ccccc1OCCC(=O)OC(C)C(=O)Nc1sccc1C(N)=O (stereo not given) | -2.83 |
| CCn1cc(NC(=O)NCc2ccc3c(c2)OCCO3)cn1 | 1.48 |
| CC(C)c1nc(CN(C)CC2CCN(CCO)CC2)no1 | 3.25 |
| CC(C)c1nc(C2CCCN2CCc2ccncc2)no1 (stereo not given) | 1.61 |
| Cc1cc(NC(=O)NCCc2cccs2)n(C)n1 | 1.39 |
| NC(=O)c1cc(C2CCCN(CCOCC(F)(F)F)C2)n[nH]1 (stereo not given) | -1.37 |
| Cc1nc(C)n(CC2CCCCN2Cc2nnc(C3CC3)o2)n1 (stereo not given) | 1.18 |
| COCCN(C)C(=O)Nc1ccc2c(ccn2CCOC)c1 | -1.14 |
| Fc1ccc(CN2CC[C@H]3O[C@@H](COCC4CCOCC4)CC[C@H]32)cc1 | 0.838 |
| Cn1ccc(CN2CCC(COC3CCCC3)CC2)cc1=O | -0.509 |
| Cc1nnc(N2CCOC(Cn3cccn3)C2)c(C#N)c1C (stereo not given) | 3.88 |
| Cc1ncsc1CCC(=O)N1CCCC[C@H](N(C)C)C1 | -3.74 |
| CCc1cnc(C)nc1NCCN1CCCCCC1 | 4.13 |
